Screening data (PubChem BioAssay)
Hits are enriched below; roughly 8.7% of the tested compounds scored in any of these assays.
ALOX12 inh: Primary qHTS assay for inhibitors of human arachidonate 12S-lipoxygenase (ALOX12): Round 2; Polyunsaturated fatty acid lipoxygenase ALOX12 (Homo sapiens), P18054; purified 12hLO, xylenol orange hydroperoxide absorbance; Potency, µM (top dose mostly 108 µM), for the others: top-dose activity change, negative = inhibition, hits mostly inhibitors; 580,000 tested, 1.1% active; AID 1671190, 2021; note: % is set by controls: 0 for no effect and ±100 for the full control effect
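Hydroperoxide product was detected by ferrous iron/xylenol orange as the 573 to 405 nm absorbance ratio. Arachidonic acid at 40 uM (final) was turned over for 30 min at room temperature by 150 nM human 12hLO, pH 7.0 Hepes buffer, after 15 min compound preincubation.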
HP1b chromo inh: HTS for Inhibitors of HP1-beta Chromodomain Interactions with Methylated Histone Tails. 390,000 tested, 0.56% active. Potency, µM (doses to about 114 µM), without a hit: at the highest dose activity change, negative = inhibition, hits mostly inhibitors. Chromobox protein homolog 1 (Homo sapiens), P83916. AlphaScreen HP1-beta / biotin-H3K9me3 peptide binding; note: nearly all actives have a fitted effect of over 70% in size
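HP1-beta protein (50 nM final) preincubated 30 min at room temperature with biotinylated H3(1-18)K9me3 peptide (50 nM) in PBS pH 7.4, 0.01% Tween-20, then compound added for 30 min. AlphaScreen streptavidin donor/nickel chelate acceptor beads (10 ug/mL final), 30 min dark, luminescence read.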
G9a inh: qHTS Assay for Inhibitors of Histone Lysine Methyltransferase G9a. Histone-lysine N-methyltransferase EHMT2 (Homo sapiens), Q96KQ7. G9a H3K9 monomethylation, AlphaScreen, 2 h. Potency, µM (series often up to 102 µM), inactives show at the top dose activity, negative = inhibition, most hits filed as inhibitors. 350,000 tested, 8.8% active; note: % is set by controls: 0 for no effect and ±100 for the full control effect; nearly all actives have a fitted effect of over 75% in size
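Signal arises when biotinylated H3K9 peptide, once monomethylated, bridges streptavidin donor and antibody-captured acceptor beads. Enzyme at 20 nM was preincubated 15 min with test compounds; peptide 500 nM and SAM 20 uM then reacted for 2 h.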
BAZ2B inh: qHTS Assay for Inhibitors of BAZ2B | Bromodomain adjacent to zinc finger domain protein 2B (Homo sapiens), Q9UIF8 | 360,000 tested, 4.4% active | Potency, µM (titrated, usually from 114 µM), for inactives: at the top dose activity change, negative = inhibition, usual class: inhibitors | AlphaScreen BAZ2B-H3K14Ac peptide displacement | AID 504333, 2011; note: % is set by controls: 0 for no effect and ±100 for the full control effect; nearly all actives have a fitted effect of over 60% in size
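AlphaScreen luminescence quantifies BAZ2B engagement of H3K14Ac peptide; the protein and biotinylated peptide are both at 50 nM final, buffer PBS pH 7.4 with 0.01% Tween-20, all steps at room temperature.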
JMJD2A Tudor inh: qHTS Assay for Inhibitors of JMJD2A-Tudor Domain; 390,000 tested, 4.4% active; Lysine-specific demethylase 4A (Homo sapiens), O75164; Potency, µM (series often up to 114 µM), for inactives: at the highest dose activity change, negative = inhibition, actives largely listed as inhibitors; AlphaScreen JMJD2A-Tudor / H3K4me3 peptide binding; note: % is set by controls: 0 for no effect and ±100 for the full control effect; nearly all actives have a fitted effect of over 50% in size
Target sequence (O75164 whole entry, looked up, the tested form may be a part): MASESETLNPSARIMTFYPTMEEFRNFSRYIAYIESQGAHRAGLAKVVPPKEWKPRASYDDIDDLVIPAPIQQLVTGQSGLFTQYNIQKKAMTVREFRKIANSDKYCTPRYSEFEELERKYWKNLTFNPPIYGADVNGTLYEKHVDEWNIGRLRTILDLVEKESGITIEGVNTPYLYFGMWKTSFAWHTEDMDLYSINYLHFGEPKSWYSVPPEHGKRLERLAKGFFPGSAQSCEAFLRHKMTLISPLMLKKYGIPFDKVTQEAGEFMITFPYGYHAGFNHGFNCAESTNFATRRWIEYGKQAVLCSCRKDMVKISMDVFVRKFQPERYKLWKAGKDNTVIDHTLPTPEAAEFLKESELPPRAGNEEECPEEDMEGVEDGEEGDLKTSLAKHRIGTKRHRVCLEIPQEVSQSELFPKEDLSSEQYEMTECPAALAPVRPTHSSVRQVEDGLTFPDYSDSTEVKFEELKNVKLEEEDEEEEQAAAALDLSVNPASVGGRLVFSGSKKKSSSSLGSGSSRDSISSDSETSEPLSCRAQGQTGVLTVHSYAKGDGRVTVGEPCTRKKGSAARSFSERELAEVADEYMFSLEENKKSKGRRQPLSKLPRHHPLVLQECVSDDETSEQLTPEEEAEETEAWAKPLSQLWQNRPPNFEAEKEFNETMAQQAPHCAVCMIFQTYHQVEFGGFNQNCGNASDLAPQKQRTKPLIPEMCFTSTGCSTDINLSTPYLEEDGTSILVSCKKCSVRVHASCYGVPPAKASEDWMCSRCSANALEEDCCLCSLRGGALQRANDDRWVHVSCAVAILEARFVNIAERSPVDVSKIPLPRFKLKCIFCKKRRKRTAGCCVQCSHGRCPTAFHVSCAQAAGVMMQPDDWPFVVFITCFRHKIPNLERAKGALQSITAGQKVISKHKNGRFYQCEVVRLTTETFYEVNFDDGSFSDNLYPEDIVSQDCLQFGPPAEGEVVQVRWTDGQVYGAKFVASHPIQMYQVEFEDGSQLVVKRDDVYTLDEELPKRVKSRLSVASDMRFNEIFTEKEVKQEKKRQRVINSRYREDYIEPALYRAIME
Sfp inh: qHTS Assay for Inhibitors of Bacillus subtilis Sfp phosphopantetheinyl transferase (PPTase) | 4'-phosphopantetheinyl transferase ffp (Bacillus subtilis), Q9F4F7 | Biochemical Sfp PPTase activity, qHTS | Potency, µM, inactives show largest response in the series, negative = inhibition, most hits filed as inhibitors | 310,000 tested, 3.5% active;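 note: the enzyme is Sfp with the accession as filed and its product quenches rhodamine fluorescence; 0% = enzyme reaction without inhibitor and -100% = no enzyme wells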
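Fluorescence-quenching assay: 15 nM Sfp-PPTase preincubated 15 min at room temperature with compound, then 5 uM rhodamine-CoA and 12.5 uM BHQ-2-labelled YbbR peptide added. Fluorescence (ex 525/em 598 nm) read at start and after 30 min; difference gives rate.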
Numbers without * were called inactive; ? = inconclusive; / = no result given; [ ] = dose if it differs, or a comment. Calls come from the whole dose curve; as a rule, active = well fitted curve in the direction sought with a large enough effect; inconclusive = small, poorly fitted or top-dose-only effect, or another doubt; inactive = no such curve, though single readings can be large; an effect the other way counts as inactive or inconclusive. Potency is the fitted concentration of half-maximal effect.

SMILES	ALOX12 inh	HP1b chromo inh	G9a inh	BAZ2B inh	JMJD2A Tudor inh	Sfp inh
CCC(=O)N1CCc2cc(S(=O)(=O)CCC(=O)Nc3ccc(CC)cc3)ccc21	0.0%	17.7%	?	6.1%	-2.3%	22.1%
CC(=O)c1ccc(N2Cc3ccccc3C2=NC(=O)c2cccs2)cc1	-21.4%	16.1%	-0.7%[59 µM]	-5.2%	-16.1%	-2.8%
CC(C)OC(=O)CC(=O)CSc1nc2c(cc1C#N)CCCCC2	38.6%	113.8%	?	21.8%	1.2%	-3.9%
COCCCn1c(=NC(=O)c2ccncc2)c(C#N)cc2c(=O)n3cccc(C)c3nc21	-20.2%	15.5%	-9.2%[59 µM]	-1.0%	-12.6%	12.7%
Cc1cnc(NC(=O)CN2C(=O)C3CC=CCC3C2=O)s1 (stereo unspecified)	-28.7%	5.4%	5.7%[59 µM]	/	56.2µM*	-10.8%
COc1cccc(/C=C/C(=O)OC(C)C(=O)Nc2c(C)n(C)n(-c3ccccc3)c2=O)c1 (stereo unspecified)	2.6%	-0.4%	28.2%	-11.2%	-6.8%	18.0%
CCOCC(=O)Nc1cc(S(=O)(=O)N2CCOCC2)ccc1N1CCCCC1	14.3%	?	7.08µM*	?	89.1µM*	11.2µM*
COc1ccc(N2CCN(C(=O)c3ccc4c(c3)CC(c3ccccc3)OC4=O)CC2)cc1 (stereo unspecified)	-26.9%	-13.2%	10µM*	39.8µM*	?	/
CCOc1ccccc1C(=O)NCC(=O)NCC1CCCCC1	12.1%	22.6%	6.0%	2.6%	-4.5%	10.6%
O=S(=O)(Nc1cccc2cccnc12)c1cccc2ccccc12	/	34.0%	/	/	-15.8%	/
CC(C)(C)NC(=O)C(c1ccncc1)N(Cc1ccc(F)cc1)C(=O)c1ccc(-c2ccccc2)[nH]1 (stereo unspecified)	-10.3%	-5.8%	28.2µM*	?	?	8.5%
COc1cc(OC)cc(C(=O)/C=C2\Sc3ccccc3N2C)c1	-6.4%	34.8%	/	39.5%	14.7%	50.1µM*
CCCCc1nc2ccccc2c(NC(=O)CN(CC)CC)c1CCC	?	?	31.6µM*	56.2µM*	28.2µM*	?
Cc1c(Cc2ccc3c(c2)OCO3)sc(NC(=O)c2ccccc2)c1C(N)=O	?	10.9%	31.6µM*	-0.1%	-14.1%	?
O=C(NC1CCSc2ccccc21)c1ccc([N+](=O)[O-])cc1 (stereo unspecified)	?	31.1%	-10.7%	-26.4%	-15.2%	17.9%
CCN(CC)c1ccc(NC(=O)c2ccc(Br)o2)c(C)c1	?	?	?	39.8µM*	56.2µM*	-6.2%
Cc1ccc(NC2=C(Cl)C(=O)c3ccccc3C2=O)cc1	14.4%	-19.9%	79.4µM*	?	?	15.9%
O=C(/C=C/c1cccs1)N1CCN(c2ccc(F)cc2)CC1	?	22.9%	-2.7%	-5.3%	-7.6%	7.5%
Cc1ccc(/C=C/C(=O)Oc2ccc(C#N)cc2)o1	/	/	?	-2.1%	/	13.8%
Cc1ccc(O)c(NC(=O)c2cccc(S(=O)(=O)N3CCCCC3)c2)c1	6.8%	4.1%	-48.4%[59 µM]	-26.2%	-21.2%	19.1%
COCCO[C@H]1C(=O)N(C2CCN(C(=O)NC3CCCCC3)CC2)[C@H]1c1ccncc1	19.9%	/	/	/	/	/
Cn1ncc(N=Cc2c(O)ccc3ccccc23)c1C(=O)Nc1cccc(Cl)c1	-15.5%	-7.8%	7.94µM*	50.1µM*	?	?
N#Cc1ccccc1CNc1cc(Cl)ccc1Cl	-4.1%	/	/	/	/	/
Cc1ccc(N2CC(C(=O)Nc3ccccc3C(=O)NC3CCCCC3)CC2=O)cc1C (stereo unspecified)	-2.4%	-11.0%	/	/	20µM*	/
CC(C)Oc1cccc(-c2n[nH]c3c2CC(=O)N(Cc2ccccn2)C3)c1	-17.2%[176 µM]	/	/	/	/	/
SMILES	ALOX12 inh	HP1b chromo inh	G9a inh	BAZ2B inh	JMJD2A Tudor inh	Sfp inh
CCN(CC)C(=O)[C@@H](C)C1CC[C@@]2(C)CC[C@H](NC(=O)c3ccc(OC)cc3)[C@@H](C)[C@@H]2[C@H]1O (stereo partly specified)	-22.6%	/	/	/	/	/
CC(=O)c1ccc(NC(=O)Cn2ccn3nc(-c4ccc(F)cc4)c(CO)c3c2=O)cc1	45.8%	/	/	/	/	/
Fc1cccc(Cl)c1CSc1nc(CN2CCOCC2)nc2ccccc12	10.8%	/	/	/	/	/
Cn1c(N)c(C(=O)COC(=O)CC(NC(N)=O)c2ccc(Cl)cc2)c(=O)n(C)c1=O (stereo unspecified)	10.2%	21.0%	-2.1%	-4.8%	-6.9%	/
Cc1ccccc1NC(=S)N(Cc1ccco1)C(C)c1ccccn1 (stereo unspecified)	3.8%	14.9%	0.5%	-1.2%	-21.2%	79.4µM*
O=C(Nc1nc(-c2ccccn2)cs1)c1ccc([N+](=O)[O-])o1	?	?	6.31µM*	20µM*	22.4µM*	15.8µM*
CN(C)S(=O)(=O)c1ccc(N2CCCC2)c(C(=O)Nc2ccccc2Br)c1	?	27.7%	44.7µM*	6.4%	-17.4%	/
COc1cc2c(cc1OCc1ccccc1)-c1nnc(-c3ccccc3)n1C(C)(C)C2	-2.3%	/	/	/	/	/
Cc1cnn(C(=S)NCC2CCCO2)c1 (stereo unspecified)	?	47.2%	31.6µM*	-2.1%	4.47µM*	-24.7%
CS(=O)(=O)N1CCC(N2C(=O)C(OCC3CC3)C23CCCCC3)CC1 (stereo unspecified)	17.0%	/	/	/	/	/
NS(=O)(=O)c1ccc(CCNC(=O)c2cc3n(n2)CC(c2ccc(Cl)cc2)OC3)cc1 (stereo unspecified)	28.1%	/	/	/	/	/
CCCC(=O)Nc1sc(Cc2ccccc2)c(C)c1C(N)=O	?	?	3.55µM*	-25.5%	-22.5%	12.6µM*
O=C(NCc1ccco1)c1c2c(nc3ccccc13)CCC2	-40.2%	?	39.8µM*	50.1µM*	?	50.1µM*
O=C(N/N=C/C=C/c1ccco1)c1cccc([N+](=O)[O-])c1	-25.4%	35.9%	?	-7.8%	-17.0%	-20.7%
CC(=O)Nc1ccc(-c2csc(NC(=O)c3ccc(C)o3)n2)cc1	-14.4%	16.8%	44.7µM*	-34.1%	-13.3%	-3.1%
CCOC(=O)c1sc(NC(=O)CN2CCN(c3ccc(OC)cc3)CC2)nc1C	-2.2%	?	39.8µM*	35.5µM*	56.2µM*	4.2%
CN(Cc1cccc(C#N)c1)C(=O)NCCNC(=O)CC1CCCC1	32.5%	/	/	/	/	/
COc1ccc(CN2Cc3cc(NC(=O)c4ccc(F)cc4F)ccc3OC(C)C2=O)c(OC)c1 (stereo unspecified)	9.1%	/	/	/	/	/
CC(C)=C1C(=O)NN(c2ccc(F)c(Cl)c2)C1=O	10µM*	0.8%	/	?	-29.1%	16.9%
